Measured values taken from the supplement of paper PMC6992640.

These compounds were tested on UCD52 (cells of a triple-negative basal-like breast cancer xenograft) (assay: cell viability of combination (% of vehicle); higher = less cytotoxic). Details: 1 µM; 72 h; partner dose: 10 nM.
Method: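 PDX cells were treated for 72 h with each drug at 1 µM plus afatinib (10 nM; 1 µM for WHIM30). Luciferase viability is expressed as percent of vehicle.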

| SMILES | cell viability of combination |
| --- | --- |
| CN1CCN(c2ccc(C(=O)/N=c3\[nH][nH]c4ccc(Cc5cc(F)cc(F)c5)cc34)c(NC3CCOCC3)c2)CC1 [Entrectinib] + CN(C)C/C=C/C(=O)Nc1cc2c(Nc3ccc(F)c(Cl)c3)ncnc2cc1O[C@H]1CCOC1 [Afatinib] | 54.3 |
| CC(C)CC(NC(=O)CNC(=O)c1cc(Cl)ccc1Cl)B(O)O (stereo not given) + CN(C)C/C=C/C(=O)Nc1cc2c(Nc3ccc(F)c(Cl)c3)ncnc2cc1O[C@H]1CCOC1 [Afatinib] | 18.1 |
| COc1cc2c(Nc3ccc(Br)cc3F)ncnc2cc1OCC1CCN(C)CC1 [Vandetanib (ZD6474)] + CN(C)C/C=C/C(=O)Nc1cc2c(Nc3ccc(F)c(Cl)c3)ncnc2cc1O[C@H]1CCOC1 [Afatinib] | 36.2 |
| COC(=O)NC(C(=O)NC(Cc1ccccc1)C(O)CN(Cc1ccc(-c2ccccn2)cc1)NC(=O)C(NC(=O)OC)C(C)(C)C)C(C)(C)C (stereo not given) [Atazanavir] + CN(C)C/C=C/C(=O)Nc1cc2c(Nc3ccc(F)c(Cl)c3)ncnc2cc1O[C@H]1CCOC1 [Afatinib] | 56.9 |
| COc1cc2c(Oc3ccc4[nH]c(C)cc4c3F)ncnc2cc1OCCCN1CCCC1 [Cediranib (AZD217)] + CN(C)C/C=C/C(=O)Nc1cc2c(Nc3ccc(F)c(Cl)c3)ncnc2cc1O[C@H]1CCOC1 [Afatinib] | 24.5 |
| Cn1cnc2c(F)c(Nc3ccc(Br)cc3F)c(C(=O)NOCCO)cc21 + CN(C)C/C=C/C(=O)Nc1cc2c(Nc3ccc(F)c(Cl)c3)ncnc2cc1O[C@H]1CCOC1 [Afatinib] | 54 |
| Cl.Fc1ccc(C2CCNCC2COc2ccc3c(c2)OCO3)cc1 (stereo not given) [Paroxetine HCl] + CN(C)C/C=C/C(=O)Nc1cc2c(Nc3ccc(F)c(Cl)c3)ncnc2cc1O[C@H]1CCOC1 [Afatinib] | 60.4 |
| CCCSc1nc(NC2CC2c2ccc(F)c(F)c2)c2nnn(C3CC(OCCO)C(O)C3O)c2n1 (stereo not given) [Ticagrelor] + CN(C)C/C=C/C(=O)Nc1cc2c(Nc3ccc(F)c(Cl)c3)ncnc2cc1O[C@H]1CCOC1 [Afatinib] | 72.2 |
| CS(=O)(=O)CCNCc1ccc(-c2ccc3ncnc(Nc4ccc(OCc5cccc(F)c5)c(Cl)c4)c3c2)o1.Cc1ccc(S(=O)(=O)O)cc1.Cc1ccc(S(=O)(=O)O)cc1 [Lapatinib Ditosylate] + CN(C)C/C=C/C(=O)Nc1cc2c(Nc3ccc(F)c(Cl)c3)ncnc2cc1O[C@H]1CCOC1 [Afatinib] | 41.5 |
| CC[C@H](C)[C@H]1O[C@]2(CC[C@@H]1C)C[C@@H]1C[C@@H](C/C=C(\C)[C@@H](O[C@H]3C[C@H](OC)[C@@H](O[C@H]4C[C@H](OC)[C@@H](O)[C@H](C)O4)[C@H](C)O3)[C@@H](C)/C=C/C=C3\CO[C@@H]4[C@H](O)C(C)=C[C@@H](C(=O)O1)[C@]34O)O2 [Ivermectin] + CN(C)C/C=C/C(=O)Nc1cc2c(Nc3ccc(F)c(Cl)c3)ncnc2cc1O[C@H]1CCOC1 [Afatinib] | 45.8 |
| CC(NCCCc1cccc(C(F)(F)F)c1)c1cccc2ccccc12 (stereo not given) [Cinacalcet] + CN(C)C/C=C/C(=O)Nc1cc2c(Nc3ccc(F)c(Cl)c3)ncnc2cc1O[C@H]1CCOC1 [Afatinib] | 59.9 |
| CN(C)c1ccc(O)c2c1CC1CC3C(N(C)C)C(=O)C(C(N)=O)=C(O)C3(O)C(=O)C1=C2O.Cl (stereo not given) [Minocycline HCl] + CN(C)C/C=C/C(=O)Nc1cc2c(Nc3ccc(F)c(Cl)c3)ncnc2cc1O[C@H]1CCOC1 [Afatinib] | 75.9 |
| CCCCCCCCc1ccc(CCC(N)(CO)CO)cc1.Cl [Fingolimod (FTY720)] + CN(C)C/C=C/C(=O)Nc1cc2c(Nc3ccc(F)c(Cl)c3)ncnc2cc1O[C@H]1CCOC1 [Afatinib] | 69.9 |
| Nc1c(CC(=O)[O-])cccc1C(=O)c1ccccc1.O.[Na+] [Amfenac Sodium Monohydrate] + CN(C)C/C=C/C(=O)Nc1cc2c(Nc3ccc(F)c(Cl)c3)ncnc2cc1O[C@H]1CCOC1 [Afatinib] | 76.3 |
| CN(C)c1ccc(C(=C2C=CC(=[N+](C)C)C=C2)c2ccc(N(C)C)cc2)cc1.[Cl-] [Crystal Violet] + CN(C)C/C=C/C(=O)Nc1cc2c(Nc3ccc(F)c(Cl)c3)ncnc2cc1O[C@H]1CCOC1 [Afatinib] | 41 |
| C=CC(=O)N1CCC(Oc2cc3c(Nc4ccc(Cl)c(Cl)c4F)ncnc3cc2OC)CC1 [Poziotinib] + CN(C)C/C=C/C(=O)Nc1cc2c(Nc3ccc(F)c(Cl)c3)ncnc2cc1O[C@H]1CCOC1 [Afatinib] | 27.6 |
| CNCCCC12CCC(c3ccccc31)c1ccccc12.Cl [Maprotiline HCl] + CN(C)C/C=C/C(=O)Nc1cc2c(Nc3ccc(F)c(Cl)c3)ncnc2cc1O[C@H]1CCOC1 [Afatinib] | 61.4 |
| CCOC(=O)c1c(CSc2ccccc2)n(C)c2cc(Br)c(O)c(CN(C)C)c12.Cl [Arbidol HCl] + CN(C)C/C=C/C(=O)Nc1cc2c(Nc3ccc(F)c(Cl)c3)ncnc2cc1O[C@H]1CCOC1 [Afatinib] | 53 |
| Cl.OC(CNCC(O)C1CCc2cc(F)ccc2O1)C1CCc2cc(F)ccc2O1 (stereo not given) [Nebivolol] + CN(C)C/C=C/C(=O)Nc1cc2c(Nc3ccc(F)c(Cl)c3)ncnc2cc1O[C@H]1CCOC1 [Afatinib] | 64.9 |
| COc1cc2c(Oc3ccc(NC(=O)C4(C(=O)Nc5ccc(F)cc5)CC4)cc3F)ccnc2cc1OCCCN1CCOCC1 + CN(C)C/C=C/C(=O)Nc1cc2c(Nc3ccc(F)c(Cl)c3)ncnc2cc1O[C@H]1CCOC1 [Afatinib] | 28.5 |

| SMILES | cell viability of combination |
| --- | --- |
| CN1CCN(CCOc2cc(OC3CCOCC3)c3c(Nc4c(Cl)ccc5c4OCO5)ncnc3c2)CC1 [Saracatinib (AZD0530)] + CN(C)C/C=C/C(=O)Nc1cc2c(Nc3ccc(F)c(Cl)c3)ncnc2cc1O[C@H]1CCOC1 [Afatinib] | 37.9 |
| CC(O)C(=O)O.CC(O)C(=O)O.CN1CCN(c2ccc3c(c2)NC(=C2C(=O)N=c4cccc(F)c4=C2N)N3)CC1 [Dovitinib Dilactic acid] + CN(C)C/C=C/C(=O)Nc1cc2c(Nc3ccc(F)c(Cl)c3)ncnc2cc1O[C@H]1CCOC1 [Afatinib] | 56.7 |
| COc1cccc2c1C(=O)c1c(O)c3c(c(O)c1C2=O)CC(O)(C(=O)CO)CC3OC1CC(N)C(O)C(C)O1.Cl (stereo not given) [Epirubicin HCl] + CN(C)C/C=C/C(=O)Nc1cc2c(Nc3ccc(F)c(Cl)c3)ncnc2cc1O[C@H]1CCOC1 [Afatinib] | 28 |
| Cc1c(Cl)cccc1Nc1ccccc1C(=O)O [Tolfenamic Acid] + CN(C)C/C=C/C(=O)Nc1cc2c(Nc3ccc(F)c(Cl)c3)ncnc2cc1O[C@H]1CCOC1 [Afatinib] | 78.5 |
| CC(C)(C)NC(=O)C1CC2CCCCC2CN1CC(O)C(Cc1ccccc1)NC(=O)C(CC(N)=O)NC(=O)c1ccc2ccccc2n1.CS(=O)(=O)O (stereo not given) [Saquinavir mesylate] + CN(C)C/C=C/C(=O)Nc1cc2c(Nc3ccc(F)c(Cl)c3)ncnc2cc1O[C@H]1CCOC1 [Afatinib] | 61.1 |
| CN(C(=O)CN(CCO)CC(=O)N(C)C(C)(C)Cc1ccccc1)C(C)(C)Cc1ccccc1 [Oxethazaine] + CN(C)C/C=C/C(=O)Nc1cc2c(Nc3ccc(F)c(Cl)c3)ncnc2cc1O[C@H]1CCOC1 [Afatinib] | 62.9 |
| CCCCCOc1ccc(-c2ccc(-c3ccc(C(=O)N[C@H]4C[C@@H](O)[C@@H](O)NC(=O)[C@@H]5[C@@H](O)[C@@H](C)CN5C(=O)[C@H]([C@@H](C)O)NC(=O)[C@H]([C@H](O)[C@@H](O)c5ccc(O)cc5)NC(=O)[C@@H]5C[C@@H](O)CN5C(=O)[C@H]([C@@H](C)O)NC4=O)cc3)cc2)cc1 [Anidulafungin] + CN(C)C/C=C/C(=O)Nc1cc2c(Nc3ccc(F)c(Cl)c3)ncnc2cc1O[C@H]1CCOC1 [Afatinib] | 68.6 |
| CCOC(=O)C1=C(COCCN)NC(C)=C(C(=O)OC)C1c1ccccc1Cl (stereo not given) [Amlodipine] + CN(C)C/C=C/C(=O)Nc1cc2c(Nc3ccc(F)c(Cl)c3)ncnc2cc1O[C@H]1CCOC1 [Afatinib] | 79.6 |
| Cc1c(-c2ccc(O)cc2)n(Cc2ccc(OCCN3CCCCCC3)cc2)c2ccc(O)cc12.Cl [Bazedoxifene HCl] + CN(C)C/C=C/C(=O)Nc1cc2c(Nc3ccc(F)c(Cl)c3)ncnc2cc1O[C@H]1CCOC1 [Afatinib] | 69.7 |
| [O-]n1ccccc1=S.[O-]n1ccccc1=S.[Zn+2] [Zinc Pyrithione] + CN(C)C/C=C/C(=O)Nc1cc2c(Nc3ccc(F)c(Cl)c3)ncnc2cc1O[C@H]1CCOC1 [Afatinib] | 56 |
| CCN(CC)CCNC(=O)c1c(C)[nH]c(C=C2C(=O)Nc3ccc(F)cc32)c1C.O=C(O)CC(O)C(=O)O [Sunitinib malate] + CN(C)C/C=C/C(=O)Nc1cc2c(Nc3ccc(F)c(Cl)c3)ncnc2cc1O[C@H]1CCOC1 [Afatinib] | 43.6 |
| COc1cc(C(=O)O)ccc1NC(=O)C1NC(CC(C)(C)C)C(C#N)(c2ccc(Cl)cc2F)C1c1cccc(Cl)c1F (stereo not given) + CN(C)C/C=C/C(=O)Nc1cc2c(Nc3ccc(F)c(Cl)c3)ncnc2cc1O[C@H]1CCOC1 [Afatinib] | 60.4 |
| CC(C)C(=O)OCC(=O)[C@@]12O[C@H](C3CCCCC3)O[C@@H]1C[C@H]1[C@@H]3CCC4=CC(=O)C=C[C@]4(C)[C@H]3[C@@H](O)C[C@@]12C [Ciclesonide] + CN(C)C/C=C/C(=O)Nc1cc2c(Nc3ccc(F)c(Cl)c3)ncnc2cc1O[C@H]1CCOC1 [Afatinib] | 99.5 |
| C=C(c1ccc(C(=O)O)cc1)c1cc2c(cc1C)C(C)(C)CCC2(C)C [Bexarotene] + CN(C)C/C=C/C(=O)Nc1cc2c(Nc3ccc(F)c(Cl)c3)ncnc2cc1O[C@H]1CCOC1 [Afatinib] | 82.4 |
| Cl.Cl.Fc1ccc(C(c2ccc(F)cc2)N2CCN(CC=Cc3ccccc3)CC2)cc1 [Flunarizine 2HCl] + CN(C)C/C=C/C(=O)Nc1cc2c(Nc3ccc(F)c(Cl)c3)ncnc2cc1O[C@H]1CCOC1 [Afatinib] | 77 |
| CC(C)N=c1cc2n(-c3ccc(Cl)cc3)c3ccccc3nc-2cc1Nc1ccc(Cl)cc1 [Clofazimine] + CN(C)C/C=C/C(=O)Nc1cc2c(Nc3ccc(F)c(Cl)c3)ncnc2cc1O[C@H]1CCOC1 [Afatinib] | 69.6 |
| CN1CCCC1CCOC(C)(c1ccccc1)c1ccc(Cl)cc1.O=C(O)C=CC(=O)O (stereo not given) [Clemastine Fumarate] + CN(C)C/C=C/C(=O)Nc1cc2c(Nc3ccc(F)c(Cl)c3)ncnc2cc1O[C@H]1CCOC1 [Afatinib] | 65.2 |
| Clc1ccc(C(Cn2ccnc2)OCc2ccc(Sc3ccccc3)cc2)c(Cl)c1.O=[N+]([O-])O (stereo not given) [Fenticonazole Nitrate] + CN(C)C/C=C/C(=O)Nc1cc2c(Nc3ccc(F)c(Cl)c3)ncnc2cc1O[C@H]1CCOC1 [Afatinib] | 59.9 |
| Cl.Nc1ccn(C2OC(CO)C(O)C2O)c(=O)n1 (stereo not given) [Cytarabine hydrochloride] + CN(C)C/C=C/C(=O)Nc1cc2c(Nc3ccc(F)c(Cl)c3)ncnc2cc1O[C@H]1CCOC1 [Afatinib] | 72.2 |
| CC(C)(C)c1ccc(C(=O)CCCN2CCC(OC(c3ccccc3)c3ccccc3)CC2)cc1 [Ebastine] + CN(C)C/C=C/C(=O)Nc1cc2c(Nc3ccc(F)c(Cl)c3)ncnc2cc1O[C@H]1CCOC1 [Afatinib] | 70.1 |
